Of roughly 7,900 targets only a part is listed; those with a hit were picked by preference. About 0.6% of all pairs of compound and target were hits. A number with no mark means an inactive call.
Experiments:
Assay in all cases: log2 fold change, soluble protein after heating vs DMSO (PISA); higher = thermal stabilisation; K562 cells, 10 uM, 30 min; active = over 0.2 and 3.5 SD of the protein, either way, in both replicates (recomputed)
bafetinib = compound: Cc1ccc(NC(=O)c2ccc(CN3CC[C@H](N(C)C)C3)c(C(F)(F)F)c2)cc1Nc1nccc(-c2cncnc2)n1 [bafetinib]
In short: (§1)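 K562 cells at 2×10^6 cells/mL were treated for 30 min with 10 μM compound, and aliquots were heated for 3 min over 48°C-58°C before pooling. Extraction used PBS with 0.5% NP-40 at 4°C, and soluble protein was the supernatant after 21,000xg for 90 min, measured by TMTpro 16plex LC-MS/MS with channel sums equalised. Thermal stability values, relative to control samples and from duplicates, are log2 fold changes.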

[1] = compound: Cc1cccc(CC(=O)N2CCc3c2ccc(-c2cn(C)c4ncnc(N)c24)c3F)n1
In short: as §1

nilotinib = compound: Cc1cn(-c2cc(NC(=O)c3ccc(C)c(Nc4nccc(-c5cccnc5)n4)c3)cc(C(F)(F)F)c2)cn1 [nilotinib]
In short: as §1

[2] = compound: Cc1nc(Nc2n[nH]c3c2CN(C(=O)N[C@H](CN(C)C)c2ccccc2)C3(C)C)c2sccc2n1
In short: as §1

dasatinib = compound: Cc1nc(Nc2ncc(C(=O)Nc3c(C)cccc3Cl)s2)cc(N2CCN(CCO)CC2)n1 [dasatinib]
In short: as §1

[3] = compound: Cc1ncc(-c2ccnc(Nc3ccc(S(C)(=O)=O)cc3)n2)n1C(C)C
In short: as §1

[4] = compound: Cn1cc(-c2ccc3c(c2)CCN3C(=O)Cc2cccc(C(F)(F)F)c2)c2c(N)ncnc21
In short: as §1

[5] = compound: Cn1cc(-c2ccc3nnc(C(F)(F)c4ccc5ncccc5c4)n3n2)cn1
In short: as §1

tipifarnib = compound: Cn1cncc1[C@@](N)(c1ccc(Cl)cc1)c1ccc2c(c1)c(-c1cccc(Cl)c1)cc(=O)n2C [tipifarnib]
In short: as §1

mubritinib = compound: FC(F)(F)c1ccc(/C=C/c2nc(COc3ccc(CCCCn4ccnn4)cc3)co2)cc1 [mubritinib]
In short: as §1

[6] = compound: NC(=O)Nc1cc(-c2cccc(F)c2)sc1C(=O)N[C@H]1CCCNC1
In short: as §1

[7] = compound: NC(=O)c1cnc(N[C@@H]2CCCC[C@@H]2N)nc1Nc1cccc(-n2nccn2)c1
In short: as §1

[8] = compound: NC1(c2ccc(-c3nc4ccn5c(=O)[nH]nc5c4cc3-c3ccccc3)cc2)CCC1
In short: as §1

[9] = compound: NCC(=O)Nc1ccc(-n2nc(C(F)(F)F)cc2-c2ccc3c(ccc4ccccc43)c2)cc1
In short: as §1

entinostat = compound: Nc1ccccc1NC(=O)c1ccc(CNC(=O)OCc2cccnc2)cc1 [entinostat]
In short: as §1

vorinostat = compound: O=C(CCCCCCC(=O)Nc1ccccc1)NO [vorinostat]
In short: as §1

citarinostat = compound: O=C(CCCCCCNC(=O)c1cnc(N(c2ccccc2)c2ccccc2Cl)nc1)NO [citarinostat]
In short: as §1

silmitasertib = compound: O=C(O)c1ccc2c(c1)nc(Nc1cccc(Cl)c1)c1ccncc12 [silmitasertib]
In short: as §1

[10] = compound: O=C1NC(=O)C(c2cnc3ccccn23)=C1c1cn2c3c(cc(F)cc13)CN(C(=O)N1CCCCC1)CC2
In short: as §1

[11] = compound: c1cc(OCCN2CCCCC2)cc(-c2n[nH]c3ccc(-c4nnc[nH]4)cc23)c1
In short: as §1

Sequence of UniProt Q9UKV3 (Q9UKV3 whole entry, looked up): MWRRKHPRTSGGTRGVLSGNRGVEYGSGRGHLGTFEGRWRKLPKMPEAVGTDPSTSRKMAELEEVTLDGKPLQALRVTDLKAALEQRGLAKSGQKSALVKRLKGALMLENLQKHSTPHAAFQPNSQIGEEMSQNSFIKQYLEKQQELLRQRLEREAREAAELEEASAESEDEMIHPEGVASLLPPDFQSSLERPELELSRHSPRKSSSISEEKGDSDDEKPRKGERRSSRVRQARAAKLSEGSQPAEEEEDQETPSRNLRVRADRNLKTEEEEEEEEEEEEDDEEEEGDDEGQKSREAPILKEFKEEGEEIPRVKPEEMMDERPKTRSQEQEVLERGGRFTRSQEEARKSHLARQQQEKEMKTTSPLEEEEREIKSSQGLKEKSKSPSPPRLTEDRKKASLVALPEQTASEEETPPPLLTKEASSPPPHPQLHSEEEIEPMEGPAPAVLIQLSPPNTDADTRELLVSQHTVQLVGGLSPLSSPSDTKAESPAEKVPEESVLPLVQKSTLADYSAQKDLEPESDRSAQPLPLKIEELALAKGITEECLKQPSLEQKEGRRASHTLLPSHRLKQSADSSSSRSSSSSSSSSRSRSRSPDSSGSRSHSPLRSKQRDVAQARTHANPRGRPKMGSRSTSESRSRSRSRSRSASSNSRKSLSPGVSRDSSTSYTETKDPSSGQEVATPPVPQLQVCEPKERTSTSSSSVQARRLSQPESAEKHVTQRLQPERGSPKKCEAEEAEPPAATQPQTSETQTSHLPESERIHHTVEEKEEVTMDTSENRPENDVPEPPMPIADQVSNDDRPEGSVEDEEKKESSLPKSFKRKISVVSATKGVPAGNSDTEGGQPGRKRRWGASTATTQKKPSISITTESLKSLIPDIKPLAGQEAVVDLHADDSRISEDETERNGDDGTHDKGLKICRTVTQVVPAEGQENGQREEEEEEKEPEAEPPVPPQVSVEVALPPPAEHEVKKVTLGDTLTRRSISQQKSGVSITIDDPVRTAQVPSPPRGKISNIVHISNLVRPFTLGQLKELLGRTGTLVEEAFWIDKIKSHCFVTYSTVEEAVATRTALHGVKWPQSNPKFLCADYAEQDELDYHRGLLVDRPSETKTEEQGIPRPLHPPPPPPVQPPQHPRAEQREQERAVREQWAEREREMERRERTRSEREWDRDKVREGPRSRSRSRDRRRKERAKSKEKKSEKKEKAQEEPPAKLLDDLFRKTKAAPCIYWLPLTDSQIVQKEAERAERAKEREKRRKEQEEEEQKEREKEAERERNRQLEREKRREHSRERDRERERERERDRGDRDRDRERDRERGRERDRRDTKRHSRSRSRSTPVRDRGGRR
Sequence of UniProt Q07960 (Q07960 whole entry, looked up): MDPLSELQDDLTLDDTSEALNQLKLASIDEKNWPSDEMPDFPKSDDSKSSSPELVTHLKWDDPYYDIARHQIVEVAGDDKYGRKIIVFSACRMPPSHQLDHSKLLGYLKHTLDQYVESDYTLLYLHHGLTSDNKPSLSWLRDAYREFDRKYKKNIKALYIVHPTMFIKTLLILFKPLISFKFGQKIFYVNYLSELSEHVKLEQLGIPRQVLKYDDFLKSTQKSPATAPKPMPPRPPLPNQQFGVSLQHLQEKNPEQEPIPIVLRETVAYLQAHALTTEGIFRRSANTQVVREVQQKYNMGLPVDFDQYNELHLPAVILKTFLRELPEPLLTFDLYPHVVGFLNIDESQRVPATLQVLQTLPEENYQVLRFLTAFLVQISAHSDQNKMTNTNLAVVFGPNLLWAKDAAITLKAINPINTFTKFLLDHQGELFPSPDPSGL
Sequence of UniProt P56385 (P56385 whole entry, looked up): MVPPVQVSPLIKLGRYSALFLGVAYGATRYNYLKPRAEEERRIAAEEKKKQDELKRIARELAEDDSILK
Sequence of UniProt Q9Y6E2 (Q9Y6E2 whole entry, looked up): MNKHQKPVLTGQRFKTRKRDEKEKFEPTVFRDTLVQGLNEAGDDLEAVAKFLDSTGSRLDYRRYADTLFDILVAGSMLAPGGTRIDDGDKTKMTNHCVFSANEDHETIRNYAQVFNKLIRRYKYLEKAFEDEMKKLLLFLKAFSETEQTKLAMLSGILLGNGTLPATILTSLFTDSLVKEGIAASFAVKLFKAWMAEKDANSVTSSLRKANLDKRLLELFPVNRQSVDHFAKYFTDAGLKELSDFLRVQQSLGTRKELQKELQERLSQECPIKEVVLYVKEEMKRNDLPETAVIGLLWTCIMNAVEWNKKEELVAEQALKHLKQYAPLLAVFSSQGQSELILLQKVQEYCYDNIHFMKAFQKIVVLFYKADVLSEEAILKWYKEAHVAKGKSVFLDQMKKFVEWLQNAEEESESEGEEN
Sequence of UniProt O43865 (O43865 whole entry, looked up): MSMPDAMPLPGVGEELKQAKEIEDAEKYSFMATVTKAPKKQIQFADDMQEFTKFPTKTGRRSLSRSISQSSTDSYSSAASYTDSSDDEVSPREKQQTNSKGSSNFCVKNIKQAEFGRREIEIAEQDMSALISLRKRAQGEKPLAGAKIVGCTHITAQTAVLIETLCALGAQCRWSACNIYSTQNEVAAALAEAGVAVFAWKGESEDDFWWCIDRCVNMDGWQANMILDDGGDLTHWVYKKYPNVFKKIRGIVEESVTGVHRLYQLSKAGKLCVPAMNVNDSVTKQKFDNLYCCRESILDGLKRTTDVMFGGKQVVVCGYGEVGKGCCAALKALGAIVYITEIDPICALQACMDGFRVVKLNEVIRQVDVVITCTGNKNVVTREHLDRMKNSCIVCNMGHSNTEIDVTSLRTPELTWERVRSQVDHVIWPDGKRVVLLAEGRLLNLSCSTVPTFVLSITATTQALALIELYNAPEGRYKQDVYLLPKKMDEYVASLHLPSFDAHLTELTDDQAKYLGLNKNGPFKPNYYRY
Sequence of UniProt P00966 (P00966 whole entry, looked up): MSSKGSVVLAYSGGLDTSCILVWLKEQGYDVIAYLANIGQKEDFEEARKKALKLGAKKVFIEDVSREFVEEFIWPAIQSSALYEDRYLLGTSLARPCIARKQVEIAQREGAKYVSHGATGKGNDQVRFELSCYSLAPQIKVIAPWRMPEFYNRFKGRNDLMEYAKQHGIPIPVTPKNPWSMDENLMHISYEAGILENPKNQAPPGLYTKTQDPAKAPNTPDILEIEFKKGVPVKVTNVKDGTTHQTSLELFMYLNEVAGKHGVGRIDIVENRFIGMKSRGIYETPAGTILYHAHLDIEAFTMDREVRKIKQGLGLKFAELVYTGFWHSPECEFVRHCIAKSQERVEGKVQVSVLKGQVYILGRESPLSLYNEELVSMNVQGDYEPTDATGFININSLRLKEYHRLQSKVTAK
Sequence of UniProt Q9UKG1 (Q9UKG1 whole entry, looked up): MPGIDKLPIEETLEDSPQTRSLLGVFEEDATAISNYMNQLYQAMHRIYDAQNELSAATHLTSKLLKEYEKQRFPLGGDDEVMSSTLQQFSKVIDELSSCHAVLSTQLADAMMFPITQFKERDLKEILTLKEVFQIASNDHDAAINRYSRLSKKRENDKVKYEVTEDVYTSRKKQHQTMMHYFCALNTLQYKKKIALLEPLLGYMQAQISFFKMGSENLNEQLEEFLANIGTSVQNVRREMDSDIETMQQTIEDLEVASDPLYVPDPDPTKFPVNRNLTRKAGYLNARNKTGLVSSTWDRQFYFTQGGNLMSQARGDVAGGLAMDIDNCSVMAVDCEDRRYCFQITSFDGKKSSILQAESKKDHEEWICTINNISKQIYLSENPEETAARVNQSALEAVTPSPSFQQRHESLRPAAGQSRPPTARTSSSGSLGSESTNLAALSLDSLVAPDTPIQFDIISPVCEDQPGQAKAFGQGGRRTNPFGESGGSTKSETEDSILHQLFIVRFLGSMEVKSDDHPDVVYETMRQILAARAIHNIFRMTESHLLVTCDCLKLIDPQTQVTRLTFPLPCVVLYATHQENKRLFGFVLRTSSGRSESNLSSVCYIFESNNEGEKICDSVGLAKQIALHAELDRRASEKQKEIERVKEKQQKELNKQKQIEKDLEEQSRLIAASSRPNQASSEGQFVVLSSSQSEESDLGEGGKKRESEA
Sequence of UniProt Q13795 (Q13795 whole entry, looked up): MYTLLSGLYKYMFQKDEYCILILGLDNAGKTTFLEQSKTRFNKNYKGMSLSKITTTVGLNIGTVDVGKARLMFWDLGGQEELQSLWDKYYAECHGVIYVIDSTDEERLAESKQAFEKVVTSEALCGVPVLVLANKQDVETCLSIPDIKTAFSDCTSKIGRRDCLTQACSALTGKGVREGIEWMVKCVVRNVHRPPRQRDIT
Sequence of UniProt P31939 (P31939 whole entry, looked up): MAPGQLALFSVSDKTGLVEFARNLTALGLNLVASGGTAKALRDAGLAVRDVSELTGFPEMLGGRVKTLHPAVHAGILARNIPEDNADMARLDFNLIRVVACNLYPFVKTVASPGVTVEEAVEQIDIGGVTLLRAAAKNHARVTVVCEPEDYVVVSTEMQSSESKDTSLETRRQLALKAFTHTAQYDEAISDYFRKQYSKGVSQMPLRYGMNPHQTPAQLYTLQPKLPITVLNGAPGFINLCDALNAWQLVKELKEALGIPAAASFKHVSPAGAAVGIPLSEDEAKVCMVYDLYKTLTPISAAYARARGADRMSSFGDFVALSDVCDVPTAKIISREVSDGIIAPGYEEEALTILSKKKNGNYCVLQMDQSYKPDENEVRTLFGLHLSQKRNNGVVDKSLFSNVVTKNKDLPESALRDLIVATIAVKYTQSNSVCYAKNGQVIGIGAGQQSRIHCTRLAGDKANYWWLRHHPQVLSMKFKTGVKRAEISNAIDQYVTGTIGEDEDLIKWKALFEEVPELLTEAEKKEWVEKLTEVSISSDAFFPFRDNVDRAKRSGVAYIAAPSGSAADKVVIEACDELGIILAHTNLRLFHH
Sequence of UniProt Q16864 (Q16864 whole entry, looked up): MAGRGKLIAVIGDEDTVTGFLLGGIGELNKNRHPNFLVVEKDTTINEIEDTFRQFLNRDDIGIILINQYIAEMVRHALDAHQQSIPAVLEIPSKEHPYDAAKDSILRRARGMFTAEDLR

| Target | log2 fold change (bafetinib) | log2 fold change [1] | log2 fold change (nilotinib) | log2 fold change [2] | log2 fold change (dasatinib) | log2 fold change [3] | log2 fold change [4] | log2 fold change [5] | log2 fold change (tipifarnib) | log2 fold change (mubritinib) | log2 fold change [6] | log2 fold change [7] | log2 fold change [8] | log2 fold change [9] | log2 fold change (entinostat) | log2 fold change (vorinostat) | log2 fold change (citarinostat) | log2 fold change (silmitasertib) | log2 fold change [10] | log2 fold change [11] |
| --- | --- | --- | --- | --- | --- | --- | --- | --- | --- | --- | --- | --- | --- | --- | --- | --- | --- | --- | --- | --- |
| ATP5ME (UniProt P56385) | -0.071 | -0.051 | 0.022 | 0.008 | 0.084 | -0.046 | 0.001 | 0.103 | -0.031 | 0.023 | 0.003 | -0.007 | 0.057 | -0.04 | 0.026 | -0.027 | -0.007 | -0.008 | -0.037 | -0.039 |
| APPL1 (UniProt Q9UKG1) | -0.013 | -0.092 | -0.046 | 0.161 | -0.003 | 0.002 | 0.03 | -0.001 | -0.051 | -0.029 | -0.032 | -0.012 | -0.023 | -0.043 | -0.053 | 0.009 | 0.04 | 0.022 | -0.046 | 0.07 |
| ARHGAP1 (UniProt Q07960) | 0.001 | 0.016 | -0.019 | -0.056 | -0.101 | 0.007 | -0.025 | -0.008 | -0.069 | 0.01 | -0.068 | -0.048 | -0.003 | -0.051 | 0.016 | 0.012 | 0.009 | 0.014 | -0.024 | -0.093 |
| ASS1 (UniProt P00966) | -0.113 | -0.001 | -0.017 | 0.021 | 0.013 | -0.017 | 0.093 | 0.06 | 0.005 | 0.009 | -0.054 | -0.184 | -0.087 | 0.026 | 0.096 | -0.052 | -0.037 | 0.02 | -0.013 | 0.013 |
| AARS2 (UniProt Q5JTZ9) | -0.07 | 0.011 | -0.085 | -0.047 | -0.184 | -0.036 | 0.052 | 0.05 | -0.063 | -0.143 | -0.029 | -0.018 | -0.212 | -0.086 | 0.045 | 0.015 | 0.037 | -0.051 | -0.026 | 0.06 |
| ATIC (UniProt P31939) | 0.067 | 0.058 | 0.158 | -0.033 | 0.022 | -0.006 | 0.104 | 0.048 | -0.047 | 0.206 (active) | -0.023 | 0.001 | 0.03 | -0.009 | -0.019 | -0.026 | 0.01 | -0.059 | -0.066 | 0.013 |
| AFDN isoform 5 (UniProt P55196) | -0.012 | 0.035 | -0.06 | -0.135 | -0.16 | -0.06 | 0.044 | -0.008 | -0.045 | 0.054 | -0.154 | -0.009 | -0.099 | -0.025 | 0.008 | 0.019 | 0.079 | -0.012 | -0.052 | -0.068 |
| ADD1 isoform 3 (UniProt P35611) | -0.018 | 0.068 | 0.014 | -0.02 | 0.041 | -0.093 | 0.009 | 0.014 | 0.015 | 0.033 | 0.03 | -0.016 | 0.034 | -0.02 | -0.071 | 0.01 | 0.034 | -0.01 | -0.06 | 0.01 |
| ANXA5 (UniProt P08758) | 0.019 | 0.058 | -0.015 | -0.052 | -0.079 | 0.006 | 0.017 | 0.025 | -0.061 | 0.009 | -0.021 | -0.044 | -0.139 | -0.031 | 0.055 | 0.027 | 0.115 | 0 | -0.045 | -0.008 |
| BZW2 (UniProt Q9Y6E2) | -0.021 | 0.073 | -0.057 | -0.04 | -0.132 | -0.019 | 0.034 | -0.004 | -0.158 | 0.095 | 0.019 | -0.055 | -0.225 | -0.066 | 0.047 | -0.003 | 0.044 | -0.001 | -0.044 | -0.069 |
| AHCYL1 (UniProt O43865) | -0.009 | -0.135 | 0.006 | 0.029 | 0.005 | 0.116 | 0.041 | 0.041 | -0.014 | -0.055 | 0.183 | 0.106 | 0.003 | 0.046 | -0.109 | 0.116 | -0.017 | 0.188 | -0.002 | 0.253 |
| ACIN1 (UniProt Q9UKV3) | 0.022 | -0.037 | 0.086 | -0.444 (active) | 0.016 | -0.065 | 0.117 | -0.027 | 0.026 | 0.049 | -0.013 | -0.038 | 0.003 | -0.062 | -0.024 | 0.035 | 0.035 | -0.124 | 0.013 | -0.084 |
| ATP6V1F isoform 2 (UniProt Q16864) | 0 | -0.053 | 0.078 | -0.03 | 0.034 | -0.028 | 0.101 | 0.132 | 0.32 | 0.045 | 0.175 | 0.221 | -0.078 | 0.143 | 0.087 | -0.092 | 0.026 | -0.042 | -0.073 | 0.026 |
| ARFGAP1 (UniProt Q8N6T3) | -0.041 | -0.009 | -0.015 | -0.193 | -0.097 | -0.004 | -0.003 | 0.008 | -0.036 | -0.022 | -0.036 | -0.033 | -0.073 | -0.052 | 0.041 | 0.006 | 0.056 | 0.063 | -0.092 | 0.035 |
| BUB1B isoform 3 (UniProt O60566) | 0.03 | 0.107 | -0.089 | -0.142 | -0.13 | 0.02 | 0 | 0.017 | -0.114 | 0.012 | 0 | -0.135 | -0.113 | -0.039 | 0.068 | 0.124 | 0.02 | 0.111 | 0.026 | 0 |
| ARFRP1 (UniProt Q13795) | 0.025 | 0.327 (active) | -0.061 | -0.014 | -0.017 | 0.112 | 0.11 | -0.003 | -0.069 | -0.019 | 0.167 | 0.108 | -0.173 | 0.067 | 0.117 | 0.054 | 0.025 | 0.013 | -0.085 | 0.074 |

— the supplement of paper PMC10849652
